Test results as given in PubChem BioAssay (Tox21).
Where “and” joins values, the source holds several entries; their conditions need not be identical. Identical values can stand only once. Inconclusive results are not listed. Entries that show only a call come without a potency. Some compounds were tested as several samples or in several runs, with calls that do not always agree. Calls of active or inactive are those of the source. Calls follow the shape of the dose curve; as a rule, active = well fitted curve in the direction sought with a large enough effect in the repeat runs; inconclusive = weak or mixed curves; inactive = no such curve, though single readings can be large; an effect the other way counts as inactive or inconclusive.

Columns and labels:
[1] = target: Voltage-gated inwardly rectifying potassium channel KCNH2 (Homo sapiens) (UniProt Q12809); assay: Human Ether-a-go-go-Related Gene (hERG) channel small molecule antagonists: fluorescence cell-based qHTS assay (AID 1671200);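 also: hERG-expressing U2OS cells given a thallium stimulus after FluxOR II dye loading; series mostly up to about 77 µM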
Summary of the method: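 Measured: Tl+ flux via fluorescence (480/540 nm) in hERG-expressing U2OS cells after 1 h dye loading at room temperature.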

[2] = target: Cytochrome P450 1A2 (Homo sapiens) (UniProt P05177); assay: Cytochrome P450 Family 1 Subfamily A Member 2 (CYP1A2) small molecule antagonists: luciferase reporter qHTS assay (AID 1671199); also: potency is read from the fitted curve at half-maximal effect
Summary of the method: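 Inhibition of CYP1A2 conversion of proluciferin to luciferin, detected by luminescence. Reaction run 1 h at room temperature with NADPH regeneration after brief compound preincubation.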

[3] = target: Cytochrome P450 3A4 (Homo sapiens) (UniProt P08684); assay: Cytochrome P450 Family 3 Subfamily A Member 4 (CYP3A4) small molecule antagonists: luciferase reporter qHTS assay (AID 1671201); also: series mostly up to about 120 µM
Summary of the method: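 Setup: enzyme-substrate mix, compound pin transfer, 10 min RT. Reaction: NADPH regeneration solution, 1 h RT. Readout: detection reagent stops turnover, luminescence measured after 20 min, expressed in relative luminescence units.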
Also: nearly all actives have a fitted effect of over 50% in size.

Sequence of Cytochrome P450 3A4 (Homo sapiens) (P08684 whole entry, looked up): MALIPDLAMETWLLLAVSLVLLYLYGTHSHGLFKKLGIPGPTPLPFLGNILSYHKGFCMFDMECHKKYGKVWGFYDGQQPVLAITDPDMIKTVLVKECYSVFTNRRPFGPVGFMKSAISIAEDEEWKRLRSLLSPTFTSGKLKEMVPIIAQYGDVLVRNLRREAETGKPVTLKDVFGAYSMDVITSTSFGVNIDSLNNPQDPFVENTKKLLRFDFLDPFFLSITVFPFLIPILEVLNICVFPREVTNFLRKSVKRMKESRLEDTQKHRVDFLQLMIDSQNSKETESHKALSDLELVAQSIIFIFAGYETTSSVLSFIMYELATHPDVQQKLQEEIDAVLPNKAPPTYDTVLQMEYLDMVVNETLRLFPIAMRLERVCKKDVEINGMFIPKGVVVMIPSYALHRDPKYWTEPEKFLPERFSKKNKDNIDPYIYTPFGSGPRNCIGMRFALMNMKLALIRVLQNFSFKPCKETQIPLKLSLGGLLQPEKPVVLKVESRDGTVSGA
Sequence of Voltage-gated inwardly rectifying potassium channel KCNH2 (Homo sapiens) (Q12809 whole entry, looked up): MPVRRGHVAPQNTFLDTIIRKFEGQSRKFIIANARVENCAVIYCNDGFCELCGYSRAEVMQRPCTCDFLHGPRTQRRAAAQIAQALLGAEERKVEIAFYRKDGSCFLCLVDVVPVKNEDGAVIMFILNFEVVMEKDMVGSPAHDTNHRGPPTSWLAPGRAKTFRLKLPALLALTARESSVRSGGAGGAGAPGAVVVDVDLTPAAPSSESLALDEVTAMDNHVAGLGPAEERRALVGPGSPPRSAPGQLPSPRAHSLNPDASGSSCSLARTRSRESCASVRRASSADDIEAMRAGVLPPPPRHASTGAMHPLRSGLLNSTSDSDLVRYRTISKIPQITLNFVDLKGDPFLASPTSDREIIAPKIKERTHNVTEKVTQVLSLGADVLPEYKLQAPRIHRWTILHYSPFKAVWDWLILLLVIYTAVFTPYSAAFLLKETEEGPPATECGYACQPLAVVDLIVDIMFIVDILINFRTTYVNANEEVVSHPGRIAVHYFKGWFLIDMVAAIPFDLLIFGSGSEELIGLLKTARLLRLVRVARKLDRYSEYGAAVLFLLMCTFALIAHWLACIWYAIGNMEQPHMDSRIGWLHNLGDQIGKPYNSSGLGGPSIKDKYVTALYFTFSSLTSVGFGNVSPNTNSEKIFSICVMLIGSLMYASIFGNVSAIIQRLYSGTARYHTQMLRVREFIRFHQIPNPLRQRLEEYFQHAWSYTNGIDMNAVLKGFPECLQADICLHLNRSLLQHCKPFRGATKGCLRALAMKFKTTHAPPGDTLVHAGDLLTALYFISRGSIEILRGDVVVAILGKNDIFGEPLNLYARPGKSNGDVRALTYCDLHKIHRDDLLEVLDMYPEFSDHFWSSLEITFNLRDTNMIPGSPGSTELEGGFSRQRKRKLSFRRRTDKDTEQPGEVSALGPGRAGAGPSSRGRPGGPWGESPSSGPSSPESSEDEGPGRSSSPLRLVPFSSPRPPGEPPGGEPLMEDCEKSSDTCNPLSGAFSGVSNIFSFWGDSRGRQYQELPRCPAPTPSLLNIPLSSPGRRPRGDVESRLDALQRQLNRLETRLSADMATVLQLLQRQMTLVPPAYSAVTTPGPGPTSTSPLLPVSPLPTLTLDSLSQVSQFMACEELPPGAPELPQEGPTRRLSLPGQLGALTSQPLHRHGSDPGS
Sequence of Cytochrome P450 1A2 (Homo sapiens) (P05177 whole entry, looked up): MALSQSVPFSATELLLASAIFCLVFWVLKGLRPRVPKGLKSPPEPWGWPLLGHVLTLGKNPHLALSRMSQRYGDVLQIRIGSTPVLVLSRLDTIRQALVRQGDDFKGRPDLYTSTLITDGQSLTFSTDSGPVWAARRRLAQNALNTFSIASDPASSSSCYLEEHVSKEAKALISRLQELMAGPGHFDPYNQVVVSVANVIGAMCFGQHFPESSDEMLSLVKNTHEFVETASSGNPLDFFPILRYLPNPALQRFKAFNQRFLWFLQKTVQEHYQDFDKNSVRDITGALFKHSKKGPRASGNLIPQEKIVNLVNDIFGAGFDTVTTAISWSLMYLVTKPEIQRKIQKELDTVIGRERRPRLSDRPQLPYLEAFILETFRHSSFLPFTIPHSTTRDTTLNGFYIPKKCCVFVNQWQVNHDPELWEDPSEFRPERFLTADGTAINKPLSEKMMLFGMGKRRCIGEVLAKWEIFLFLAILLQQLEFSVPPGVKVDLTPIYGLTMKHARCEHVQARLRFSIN

Row | SMILES | Potency [1] | Potency [2] | Potency [3]
1 | C[C@]12C=CC(=O)C=C1CC[C@@H]1[C@@H]2C(=O)C[C@@]2(C)[C@H]1CC[C@]2(O)C(=O)CO | inactive | – | –
2 | CCn1cc(C(=O)O)c(=O)c2ccc(C)nc21 | inactive | inactive | inactive
3 | COc1ccccc1O | inactive | inactive and 52.6 µM (active) | inactive
4 | COC(=O)C1CCC(C(=O)OC)CC1 (stereo not drawn) | inactive | inactive | inactive
5 | Cn1cnc2c1c(=O)[nH]c(=O)n2C | inactive | – | –
6 | NC(N)=NC(N)=NCCc1ccccc1 | inactive | – | –
7 | Cc1c(N(C)C)c(=O)n(-c2ccccc2)n1C | inactive | 25.6 µM (active) | inactive
8 | COc1cc2c(c(OC)c1OC)-c1ccc(OC)c(=O)cc1[C@@H](NC(C)=O)CC2 | inactive | – | –
9 | O=c1cc[nH]c(=O)[nH]1 | inactive | inactive | inactive
10 | C[C@]12CC[C@@H]3c4ccc(O)cc4CC[C@H]3[C@@H]1CCC2=O | inactive | – | –
11 | CCCCC/C(C=O)=C\c1ccccc1 | inactive | 28.3 µM (active) and 35.6 µM (active) and 5.49 µM (active) | inactive
12 | O=C(O)Cc1cccc2ccccc12 | inactive | 33.5 µM (active) and 43.5 µM (active) | inactive
13 | CC(C)(C)CC(C)(C)c1ccc(O)c(-n2nc3ccccc3n2)c1 | inactive | – | inactive
14 | CC(=O)CCC(C)C | inactive | – | inactive
15 | OC[C@@H](O)[C@@H](O)[C@H](O)[C@H](O)CO | inactive | inactive | inactive
